Out of some 5,500 compounds screened, about 2,000 (36%) were called active. About 18% were inconclusive and are not listed. Cut-off read from the data, not from the text of the source: active = normalized growth mostly below about 0.91 (no sharp cut-off); inconclusive = no clear call, values can overlap the other calls; inactive = mostly above about 0.92. This is one part of the list.
Assay: chemical genetic growth profiling, strain panel (AID 1159580);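 note: tested at 20 µM; growth read once vehicle control cultures reached saturation at 30 °C; 1 = growth at the plate median or of vehicle wells; lower values mean less growth of the strain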
Conditions: growth OD

Measured: normalized growth

CN1C[C@H](C(=O)N[C@]2(C)O[C@@]3(O)[C@@H]4CCCN4C(=O)[C@H](Cc4ccccc4)N3C2=O)C[C@@H]2c3cccc4[nH]cc(c34)C[C@H]21
inactive: S. cerevisiae deletion strains, locus YKL009W, strain mrt4, active compounds read low 0.97 | S. cerevisiae deletion strains, locus YKL068W, active compounds read low 0.989 | S. cerevisiae deletion strains, locus YKL085W, strain MDH1 (second series), active compounds read low 0.987 | S. cerevisiae deletion strains, locus YKL085W, strain MDH1, active compounds read low 0.987 | S. cerevisiae deletion strains, locus YKL160W, strain elf1, active compounds read low 0.928 | S. cerevisiae deletion strains, locus YKL190W, strain CNB1, active compounds read low 0.992 | S. cerevisiae deletion strains, locus YKR001C, strain vps1, active compounds read low 1 | S. cerevisiae deletion strains, locus YKR026C, strain gcn3, active compounds read low 0.996 | S. cerevisiae deletion strains, locus YKR091W, strain srl3, active compounds read low 0.983 | S. cerevisiae deletion strains, locus YLL001W, strain dnm1, active compounds read low 0.92 | S. cerevisiae deletion strains, locus YLL026W, active compounds read low 0.988 | S. cerevisiae deletion strains, locus YLL041C, strain sdh2, active compounds read low 0.997 | S. cerevisiae deletion strains, locus YLR027C, strain aat2, active compounds read low 0.992 | S. cerevisiae deletion strains, locus YLR039C, strain RIC1, active compounds read low 1.06 | S. cerevisiae deletion strains, locus YLR058C, strain SHM2, active compounds read low 0.957 | S. cerevisiae deletion strains, locus YLR102C, strain apc9, active compounds read low 0.974 | S. cerevisiae deletion strains, locus YLR113W, strain HOG1, active compounds read low 1.07 | S. cerevisiae deletion strains, locus YLR221C, strain rsa3, active compounds read low 0.997 | S. cerevisiae deletion strains, locus YLR258W, strain gsy2, active compounds read low 1.01 | S. cerevisiae deletion strains, locus YLR262C, strain YPT6 (second series), active compounds read low 0.973 | S. cerevisiae deletion strains, locus YLR262C, strain YPT6, active compounds read low 1.06 | S. cerevisiae deletion strains, locus YLR268W, strain sec22, active compounds read low 0.973 | S. cerevisiae deletion strains, locus YLR320W, strain mms22, active compounds read low 0.969 | S. cerevisiae deletion strains, locus YLR330W, strain CHS5, active compounds read low 0.984 | S. cerevisiae deletion strains, locus YLR342W, strain FKS1 (second series), active compounds read low 0.906 | S. cerevisiae deletion strains, locus YLR342W, strain FKS1, active compounds read low 1.01 | S. cerevisiae deletion strains, locus YLR357W, strain rsc2, active compounds read low 0.957 | S. cerevisiae deletion strains, locus YLR370C, strain arc18, active compounds read low 0.987 | S. cerevisiae deletion strains, locus YLR371W, strain rom2, active compounds read low 0.974 | S. cerevisiae deletion strains, locus YLR384C, strain iki3, active compounds read low 1.01 | S. cerevisiae deletion strains, locus YML016C, strain PPZ1, active compounds read low 0.979 | S. cerevisiae deletion strains, locus YML032C, strain rad52, active compounds read low 0.979 | S. cerevisiae deletion strains, locus YML120C, strain ndi1, active compounds read low 0.95 | S. cerevisiae deletion strains, locus YML124C, strain tub3, active compounds read low 0.982 | S. cerevisiae deletion strains, locus YMR058W, strain fet3, active compounds read low 0.965 | S. cerevisiae deletion strains, locus YMR078C, strain ctf18, active compounds read low 0.963 | S. cerevisiae deletion strains, locus YMR125W, strain sto1, active compounds read low 0.921 | S. cerevisiae deletion strains, locus YMR129W, active compounds read low 0.989 | S. cerevisiae deletion strains, locus YMR205C, strain PFK2, active compounds read low 0.946 | S. cerevisiae deletion strains, locus YMR223W, strain ubp8, active compounds read low 0.941 | S. cerevisiae deletion strains, locus YMR231W, strain pep5, active compounds read low 1.01 | S. cerevisiae deletion strains, locus YMR263W, strain SAP30, active compounds read low 0.959 | S. cerevisiae deletion strains, locus YMR307W, strain GAS1, active compounds read low 0.821 | S. cerevisiae deletion strains, locus YNL067W, strain RPL9B, active compounds read low 0.961 | S. cerevisiae deletion strains, locus YNL071W, strain lat1, active compounds read low 0.994 | S. cerevisiae deletion strains, locus YNL128W, strain TEP1, active compounds read low 0.96 | S. cerevisiae deletion strains, locus YNL153C, strain GIM3, active compounds read low 0.965 | S. cerevisiae deletion strains, locus YNL183C, strain NPR1, active compounds read low 0.98 | S. cerevisiae deletion strains, locus YNL209W, strain ssb2, active compounds read low 0.981 | S. cerevisiae deletion strains, locus YNL233W, strain BNI4, active compounds read low 0.933 | S. cerevisiae deletion strains, locus YNL248C, strain rpa49, active compounds read low 0.933 | S. cerevisiae deletion strains, locus YNL250W, strain rad50, active compounds read low 0.984 | S. cerevisiae deletion strains, locus YNL271C, strain bni1, active compounds read low 0.974 | S. cerevisiae deletion strains, locus YNL298W, strain CLA4, active compounds read low 0.985 | S. cerevisiae deletion strains, locus YNL307C, strain MCK1, active compounds read low 0.967 | S. cerevisiae deletion strains, locus YNL322C, strain KRE1 (second series), active compounds read low 0.989 | S. cerevisiae deletion strains, locus YNL322C, strain KRE1, active compounds read low 0.996 | S. cerevisiae deletion strains, locus YNR049C, strain mso1, active compounds read low 0.983 | S. cerevisiae deletion strains, locus YNR052C, strain pop2, active compounds read low 0.972 | S. cerevisiae deletion strains, locus YOL006C, strain TOP1, active compounds read low 0.79 | S. cerevisiae deletion strains, locus YOL012C, strain htz1 0.956 | S. cerevisiae deletion strains, locus YOL147C, strain pex11, active compounds read low 0.975 | S. cerevisiae deletion strains, locus YOR001W, strain rrp6, active compounds read low 1.05 | S. cerevisiae deletion strains, locus YOR061W, strain CKA2, active compounds read low 0.986 | S. cerevisiae deletion strains, locus YOR069W, strain VPS5, active compounds read low 0.989 | S. cerevisiae deletion strains, locus YOR070C, strain gyp1, active compounds read low 1 | S. cerevisiae deletion strains, locus YOR080W, strain dia2, active compounds read low 0.996 | S. cerevisiae deletion strains, locus YOR083W, strain WHI5, active compounds read low 0.931 | S. cerevisiae deletion strains, locus YOR106W, strain vam3, active compounds read low 0.914 | S. cerevisiae deletion strains, locus YOR136W, strain idh2, active compounds read low 0.977 | S. cerevisiae deletion strains, locus YOR144C, strain elg1, active compounds read low 0.985 | S. cerevisiae deletion strains, locus YOR184W, strain ser1, active compounds read low 0.943 | S. cerevisiae deletion strains, locus YOR231W, strain MKK1, active compounds read low 1.05 | S. cerevisiae deletion strains, locus YOR265W, strain rbl2, active compounds read low 0.994 | S. cerevisiae deletion strains, locus YOR270C, strain vph1, active compounds read low 0.909 | S. cerevisiae deletion strains, locus YOR290C, strain snf2, active compounds read low 0.962 | S. cerevisiae deletion strains, locus YOR316C, strain cot1, active compounds read low 0.971 | S. cerevisiae deletion strains, locus YPL051W, strain arl3, active compounds read low 0.992 | S. cerevisiae deletion strains, locus YPL055C, strain LGE1, active compounds read low 0.91 | S. cerevisiae deletion strains, locus YPL078C, strain atp4, active compounds read low 0.926 | S. cerevisiae deletion strains, locus YPL106C, strain sse1, active compounds read low 0.967 | S. cerevisiae deletion strains, locus YPL240C, strain hsp82, active compounds read low 0.989 | S. cerevisiae deletion strains, locus YPL241C, strain CIN2, active compounds read low 0.993 | S. cerevisiae deletion strains, locus YPL256C, strain CLN2, active compounds read low 1.03 | S. cerevisiae deletion strains, locus YPR119W, strain clb2, active compounds read low 0.967 | S. cerevisiae deletion strains, locus YPR141C, strain kar3, active compounds read low 0.968 | S. cerevisiae deletion strains, locus YPR163C, strain tif3, active compounds read low 0.989 | S. cerevisiae deletion strains, locus YPR167C, strain met16, active compounds read low 0.969 | S. cerevisiae deletion strains, strain wtn01, active compounds read low 0.965 | S. cerevisiae strains, strain wild type, active compounds read low 0.986
active: S. cerevisiae deletion strains, locus YLR418C, strain cdc73, active compounds read low 0.803

Source: PubChem BioAssay AID1159580 (chemical genetic matrix, 2015)
